Most compounds without a hit are left out; they make up all but 18% or so of the library.
HepG2 tox: counter-screen for TGF-b inhibitors: cytotoxicity in HepG2 cells; 0.76% of 410,000 active; HepG2 CAGA-GFP viability, ATP luminescence, 18 h; Potency, µM (series often up to 46.1 µM), for the others: top-dose activity change, negative = cytotoxicity, hits mostly cytotoxic; note: potency is the fitted concentration of half-maximal effect
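CellTiter-Glo luminescence gave cytotoxicity after 18 hours at 37 degrees C. The cells were HepG2 CAGA-GFP in 1% FBS DMEM, stimulated with 500 pg/mL TGF-beta after compound addition. %Activity was normalised to no-cell wells (complete cell-killing) and DMSO (no toxicity), and curves were fitted and classified.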
DT40 TDP1 CPT: growth inhibition of DT40 Tdp1-/-;hTDP1 cells with camptothecin (screen for TDP1 inhibitors) | chicken DT40 Tdp1-/-;hTDP1 cells + 20 nM CPT, ATP luminescence, 48 h | Potency, µM (titrated, usually from 46.2 µM), inactives show top-dose activity change, negative = growth inhibition, hits mostly inhibitors | 12% of 420,000 active; note: potency is the fitted concentration of half-maximal effect; % is set by controls: 0 for no effect and ±100 for the full control effect; nearly all actives have a fitted effect of over 55% in size
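Chicken DT40 Tdp1-/- cells complemented with human TDP1, 400 cells/well, exposed to compounds plus 20 nM camptothecin for at least 48 h at 37 C; viability read as ATP content by CellTiter-Glo luminescence.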
TGFb SMAD3 inh: blocks TGF-b signaling. HepG2 CAGA-GFP TGF-b/SMAD3 reporter, GFP fluorescence, 18 h; TGF-beta stimulated, 500 pg/mL final. 1.2% of 410,000 active. Potency, µM (doses to about 46.1 µM), inactives show at the highest dose activity, negative = inhibition, most hits filed as inhibitors; note: potency is the fitted concentration of half-maximal effect; % is set by controls: 0 for no effect and ±100 for the full control effect; nearly all actives have a fitted effect of over 65% in size
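Inhibition of TGF-beta-driven CAGA-GFP reporter expression in HEPG2 cells is measured by cellular GFP fluorescence after 18 h stimulation with 500 pg/mL recombinant TGF-beta in 1% FBS medium at 37 degrees C.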
TDP1 cell noCPT: qHTS for Inhibitors of human tyrosyl-DNA phosphodiesterase 1 (TDP1): qHTS in cells in absence of CPT; 15% of 420,000 active; AID 686978, 2013; DT40 Tdp1-/- hTDP1 cells, no CPT, ATP luminescence, 48 h; Potency, µM (highest dose often 46.2 µM), without a hit: top-dose activity change, negative = growth inhibition, usual class: inhibitors; note: potency is the fitted concentration of half-maximal effect; % is set by controls: 0 for no effect and ±100 for the full control effect; nearly all actives have a fitted effect of over 55% in size
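Camptothecin absent (DMSO only). Human TDP1-complemented DT40 knockout cells, 400 cells/well, 37 °C for minimum 48 hr; ATP measured via CellTiter-Glo, 30 min dark incubation, luminescence.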
TDP1 block: inhibitors of human tyrosyl-DNA phosphodiesterase TDP1 | Potency, µM (highest dose often 130 µM), for the others: at the top dose activity change, negative = inhibition, actives largely listed as inhibitors | 0.28% of 350,000 active | AID 485290 | recombinant TDP1, AlphaScreen DNA substrate cleavage; note: potency is the fitted concentration of half-maximal effect; % is set by controls: 0 for no effect and ±100 for the full control effect; nearly all actives have a fitted effect of over 40% in size
Target sequence (Q9NUW8 whole entry, looked up): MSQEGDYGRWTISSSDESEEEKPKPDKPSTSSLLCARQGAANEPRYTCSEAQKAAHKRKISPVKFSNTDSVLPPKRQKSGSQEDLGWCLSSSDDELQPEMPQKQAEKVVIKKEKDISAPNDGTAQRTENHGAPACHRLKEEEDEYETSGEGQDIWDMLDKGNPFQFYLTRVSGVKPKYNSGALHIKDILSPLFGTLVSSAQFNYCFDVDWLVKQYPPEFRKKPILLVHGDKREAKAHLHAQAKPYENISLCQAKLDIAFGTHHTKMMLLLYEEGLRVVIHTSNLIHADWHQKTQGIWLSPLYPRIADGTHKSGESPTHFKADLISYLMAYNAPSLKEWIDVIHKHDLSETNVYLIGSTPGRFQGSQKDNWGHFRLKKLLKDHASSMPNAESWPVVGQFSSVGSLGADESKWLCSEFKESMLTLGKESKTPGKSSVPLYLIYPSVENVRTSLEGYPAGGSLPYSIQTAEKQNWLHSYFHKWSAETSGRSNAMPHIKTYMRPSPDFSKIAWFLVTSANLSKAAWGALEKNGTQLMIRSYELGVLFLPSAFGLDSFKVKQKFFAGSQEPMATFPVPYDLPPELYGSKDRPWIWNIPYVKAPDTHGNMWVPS
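Enzyme-compound mixtures sat 15 min at room temperature, followed by a 5 min reaction with 15 nM final substrate and 10 min with AlphaScreen beads. Recombinant human Tdp1 was used at 1 nM final.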
IL1B secr inh: blocks inflammasome-driven IL-1 beta release | 4.7% of 360,000 active | AID 743279 | activity change, % at 57.5 µM | THP-1 LPS/ATP IL-1B secretion, AlphaLISA, 16 h; active compounds read low; in the data active = activity change below about -50%; inconclusive = mostly about -30% to -49%; note: % is set by controls: 0 for no effect and ±100 for the full control effect
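Secreted IL-1B measured by AlphaLISA bead assay after 16 h compound exposure of THP-1 cells; compounds (final up to 57.5 uM) added 1 h before LPS (250 ng/mL) and ATP (1.25 mM) stimulation; lower signal means less secretion.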
* marks the source's active call; other numbers are inactive results. Unless noted, calls come from the whole dose curve; as a rule, active = well fitted curve in the direction sought with a large enough effect; inconclusive = small, poorly fitted or top-dose-only effect, or another doubt; inactive = no such curve, though single readings can be large; an effect the other way counts as inactive or inconclusive.

Results for O=C(Cc1ccccc1F)Nc1nc(-c2ccc(F)c(F)c2)cs1 ?
HepG2 tox: -36%; DT40 TDP1 CPT: 5.2µM*; TGFb SMAD3 inh: inconclusive; TDP1 cell noCPT: 2.1µM*; TDP1 block: 6%; IL1B secr inh: -90*

How did Cc1ccccc1Nc1c(C)c(C)nc2ncnn12 do in these assays?
HepG2 tox: 6%; DT40 TDP1 CPT: 16µM*; TGFb SMAD3 inh: 2%; TDP1 cell noCPT: 21µM*; IL1B secr inh: 3

How did Cn1c(=O)c2c(SCC(=O)NCc3ccco3)nc(-c3ccccc3Cl)nc2n(C)c1=O do in these assays?
HepG2 tox: 2%; DT40 TDP1 CPT: inconclusive; TGFb SMAD3 inh: -1%; TDP1 cell noCPT: 23µM*; TDP1 block: -5%; IL1B secr inh: 3

What do the screens show for `C=C(c1ccccc1C)[n+]1ccccc1`?
HepG2 tox: -41%; DT40 TDP1 CPT: -24%; TGFb SMAD3 inh: 6%; TDP1 cell noCPT: inconclusive; IL1B secr inh: 39

Results for COc1ccc(C2CC(=O)c3cnc(NC(=O)c4cccc(OC)c4)nc3C2)cc1 (centres undefined) ?
HepG2 tox: -12%; DT40 TDP1 CPT: inconclusive; TGFb SMAD3 inh: 1%; TDP1 cell noCPT: inconclusive; TDP1 block: 4%; IL1B secr inh: -3

What do the screens show for `O=C(c1ccc(S(=O)(=O)Cc2ccccc2F)c([N+](=O)[O-])c1)N1CCCC1`?
HepG2 tox: 5%; DT40 TDP1 CPT: 18µM*; TGFb SMAD3 inh: inconclusive; TDP1 cell noCPT: inconclusive; TDP1 block: 2%; IL1B secr inh: -103*

Results for CC1CCc2c(sc3nc(C(C)(C)C)nc(N4CCN(C(=O)CCl)CC4)c23)C1 (centres undefined) ?
HepG2 tox: -97%; DT40 TDP1 CPT: 1.8µM*; TGFb SMAD3 inh: inconclusive; TDP1 cell noCPT: 2.6µM*; IL1B secr inh: -95*

How did CN(C)c1cccc(NC(=O)C2(C)Cc3c(-c4cccnc4)ccnc3O2)c1 (centres undefined) do in these assays?
HepG2 tox: -4%; DT40 TDP1 CPT: -24%; TGFb SMAD3 inh: 14%; TDP1 cell noCPT: inconclusive; IL1B secr inh: -11

Results for O=C(Nc1ccc(F)cc1F)C1CCN(c2ncnc3c2sc2cccc(F)c23)CC1 ?
HepG2 tox: -16%; DT40 TDP1 CPT: 6.5µM*; TGFb SMAD3 inh: inconclusive; TDP1 cell noCPT: 16µM*; IL1B secr inh: 27

How did COc1ccc(OC)c(NS(=O)(=O)c2ccc(-n3cccn3)cc2)c1 do in these assays?
HepG2 tox: -17%; DT40 TDP1 CPT: inconclusive; TGFb SMAD3 inh: -6%; TDP1 cell noCPT: 10µM*; TDP1 block: 0%; IL1B secr inh: 13

Results for COc1cccc(-c2c(C(=O)N/N=C(\C)c3cccs3)nnn2-c2nonc2N)c1 ?
HepG2 tox: -16%; DT40 TDP1 CPT: 16µM*; TGFb SMAD3 inh: inconclusive; TDP1 cell noCPT: inconclusive; TDP1 block: 9%; IL1B secr inh: 1

How did O=C(N/N=C/c1cccc(NC(=O)c2ccc(Cl)cc2)c1)c1cccc(O)c1 do in these assays?
HepG2 tox: 1%; DT40 TDP1 CPT: inconclusive; TGFb SMAD3 inh: -21%; TDP1 cell noCPT: 13µM*; IL1B secr inh: 12

Results for O=C(CN(Cc1ccccc1)S(=O)(=O)c1ccccc1)N/N=C/c1ccccc1[N+](=O)[O-] ?
HepG2 tox: -1%; DT40 TDP1 CPT: inconclusive; TGFb SMAD3 inh: inconclusive; TDP1 cell noCPT: 21µM*; TDP1 block: 5%; IL1B secr inh: inconclusive

What do the screens show for `CCN(CC)S(=O)(=O)c1cccc(C(=O)c2c(C)cc3ccccn23)c1`?
HepG2 tox: -15%; DT40 TDP1 CPT: inconclusive; TGFb SMAD3 inh: -28%; TDP1 cell noCPT: 21µM*; TDP1 block: 5%; IL1B secr inh: 1
